The values below come from PubChem BioAssay (NCATS).

Where “and” joins values, the source holds several entries; their conditions need not be identical. Equal entries are not always repeated. Records with an inconclusive call do not appear. Calls of active or inactive are those of the source. Calls follow the shape of the dose curve; as a rule, active = well fitted activation curve with a large enough effect in the signal ratio (not every such curve was filed as active); inconclusive = small, poorly fitted or top-dose-only effect, or a change in a side signal; inactive = flat fitted curve, though single readings scatter; the % refers to the signal ratio.

This test can be described thus: qHTS assay for small molecule activators of the p53 signaling pathway (AID 651743). Also: series mostly up to about 92 µM; % of control where 0% means no effect. Particulars: HCT-116 p53RE-bla, beta-lactamase FRET ratio, 16 h; hits give high values. From the text:
National Center for Advancing Translational Sciences [NCATS] NIH Chemical Genomics Center [NCGC] U.S. Environmental Protection Agency [EPA] National Institutes of Environmental Health Sciences [NIEHS] National Toxicology Program [NTP] Assay Overview: p53, a tumor suppressor protein, is activated following cellular insult, including DNA damage and other cellular stresses. The activation of p53 regulates cell fate by inducing DNA repair, cell cycle arrest, apoptosis, or cellular senescence. The activation of p53, therefore, is a good indicator of DNA damage and other cellular stresses. The CellSensor p53RE-bla HCT-116 cell line (Invitrogen) contains a stably integrated beta-lactamase reporter gene under control of the p53 response elements. The activation of the report gene under culture conditions can be detected by fluorescence intensity. This cell line can be used to screen chemicals in a 1536-well plate format and to identify agonists that activate p53 signaling pathway.
Assay Protocol Summary: The p53RE-bla cells were dispensed at 4,000 cells/5 ul/well in 1536-well black wall/clear bottom plates using a Multidrop dispenser. After the assay plates were incubated at a 37 C/5% CO2 incubator for 5 hours, 23 nL of compounds dissolved in DMSO, positive controls or DMSO only was transferred to the assay plate by a pin tool. The plates were incubated at 37 C for 16 hours. After 1 uL of LiveBLAzer B/G FRET substrate was added using a Flying Reagent Dispenser, the plates were incubated at room temperature for 2 hours, and fluorescence intensity was measured by an Envision plate reader.
(In general: qHTS replaces the single test concentration by a dilution series.)
On to `CC1CC(OC(=O)c2ccccc2O)CC(C)(C)C1` (centres undefined), for which the activation was -6.41% (inactive). Consider `CC(=O)Nc1ccc(C(=O)O)cc1`, for which the activation was -0.0847% (inactive).

As for `CC(C)=CCC/C(C)=C/CO`, the activation was -2.29% (inactive).

With `O=C(O)CCCCC1CCSS1` (centres undefined), the activation is -5.57% (inactive) and 16.2% (inactive). With `CC(=O)NS(=O)(=O)c1ccc(N)cc1`, the activation is -3.02% (inactive).

As for `CCCCCCCCCCCCCCCCCCO`, the activation was -2.92% (inactive).

`OC[C@@H](O)[C@@H](O)[C@H](O)[C@H](O)CO`: the activation is -0.611% (inactive). In the case of `CCCCCCCC(=O)OCC(COC(=O)CCCCCCC)OC(=O)CCCCCCC`, the activation is -2.91% (inactive).

On to `Cc1cc(C)nc(NS(=O)(=O)c2ccc(N)cc2)n1`, for which the activation was -3.59% (inactive) and 3.14% (inactive).

With `C=CCNC(N)=S`, the activation was -1.91% (inactive). To `CCCCOC(=O)c1ccc(N)cc1` belongs -1.05% (inactive). `CC(=O)Nc1cccc(O)c1`: the activation is -0.0293% (inactive). For the molecule `O=C1C(c2[nH]c3ccccc3c2O)=Nc2ccccc21`, the activation was -4.39% (inactive). `Nc1ccc(S(=O)(=O)c2ccc(N)cc2)cc1`: the activation was -4.8% (inactive) and 0.655% (inactive). On to `O=C1c2cccc(O)c2C(=O)c2c(O)cccc21`, for which the activation is 3.77% (inactive). In the case of `Cc1c(C(=O)NCCO)[n+](=O)c2ccccc2n1[O-]`, the activation is 3.58% (inactive). For the molecule `Cc1ccc(C(C)C)c(O)c1`, the activation is -1.75% (inactive).

`COc1ccc(O)cc1`: the activation was 1.27% (inactive). Consider `CC[N+](CC)(CC(=O)Nc1c(C)cccc1C)Cc1ccccc1`, for which the activation is -6.37% (inactive).

With `CCCC(O)C(CC)CO` (centres undefined), the activation was 1.06% (inactive). To `CCCCCC(N)=O` belongs 0.75% (inactive); to `FC(F)(F)C(Cl)Br` (centres undefined), -1.4% (inactive).

As to `O=C(OOC(=O)c1ccccc1)c1ccccc1`, the activation is -0.427% (inactive). Consider `Cc1cc(=O)[nH]c(=S)[nH]1`, for which the activation was -1.35% (inactive).
